# Measurements taken from PubChem BioAssay AID493210 (National Center for Advancing Translational Sciences (NCATS), 2011).
# The list shows a part of the results. The source made the active and inactive calls. Calls follow the shape of the full dose curve.
# Target: Aldehyde dehydrogenase 1A1 (Homo sapiens) (UniProt P00352)
# Assay: Inhibitors of Aldehyde Dehydrogenase 1 (ALDH1A1): Followup Confirmation and Counterscreen
# Conditions: purified ALDH1A1, NADH fluorescence, propionaldehyde/NAD+
# Text: Aldehyde dehydrogenase 1 (ALDH1A1) catalyzes the NAD+ dependent oxidation of a variety of endogenous and exogenous aldehydes to the corresponding carboxylic acids. The enzyme is the critical step in the metabolic activation of retinoic acid, which plays essential roles as nuclear receptor ligand. […] See [1] through for more information on ALDH1A1. Inhibition of ALDH1A1 activity was screened by utilizing propionaldehyde as an electron donor and NAD+ as an electron acceptor/cofactor. An increase in the fluorescence intensity due to conversion of NAD+ to NADH was used to measure the enzyme activity. See [5] for screening methodology used. References: [1] Manzer R, Qamar L, Estey T, Pappa A, Petersen DR, Vasiliou V. Molecular cloning and baculovirus expression of the rabbit corneal aldehyde dehydrogenase (ALDH1A1) cDNA. DNA Cell Biol. 2003 May;22(5):329-38. Collard F, Vertommen D, Fortpied J, Duester G, Van Schaftingen E. Identification of 3-deoxyglucosone dehydrogenase as aldehyde dehydrogenase 1A1 (retinaldehyde dehydrogenase 1). Biochimie. 2007 Mar;89(3):369-73. Ziouzenkova O, Orasanu G, Sharlach M, Akiyama TE, Berger JP, Viereck J, Hamilton JA, Tang G, Dolnikowski GG, Vogel S, Duester G, Plutzky J. Retinaldehyde represses adipogenesis and diet-induced obesity. Nat Med. 2007 Jun;13(6):695-702. Molotkov A, Duester G. Genetic evidence that retinaldehyde dehydrogenase Raldh1 (Aldh1a1) functions downstream of alcohol dehydrogenase Adh1 in metabolism of retinol to retinoic acid. J Biol Chem. 2003 Sep 19;278(38):36085-90. […] Quantitative high-throughput screening: a titration-based approach that efficiently identifies biological activities in large chemical libraries. […]
# Buffer: 100 mM Hepes pH 7.5, 0.01% Tween 20. […] The plates were immediately transferred to and read twice on ViewLux High-throughput CCD imager (Perkin-Elmer) 20 minutes apart using 360 nm excitation and 450 nm emission fluorescence protocol. The fluorescence intensity difference between the second and the first time points was used to compute reaction progress.
# Chain of Aldehyde dehydrogenase 1A1 (Homo sapiens) (P00352 whole entry, looked up): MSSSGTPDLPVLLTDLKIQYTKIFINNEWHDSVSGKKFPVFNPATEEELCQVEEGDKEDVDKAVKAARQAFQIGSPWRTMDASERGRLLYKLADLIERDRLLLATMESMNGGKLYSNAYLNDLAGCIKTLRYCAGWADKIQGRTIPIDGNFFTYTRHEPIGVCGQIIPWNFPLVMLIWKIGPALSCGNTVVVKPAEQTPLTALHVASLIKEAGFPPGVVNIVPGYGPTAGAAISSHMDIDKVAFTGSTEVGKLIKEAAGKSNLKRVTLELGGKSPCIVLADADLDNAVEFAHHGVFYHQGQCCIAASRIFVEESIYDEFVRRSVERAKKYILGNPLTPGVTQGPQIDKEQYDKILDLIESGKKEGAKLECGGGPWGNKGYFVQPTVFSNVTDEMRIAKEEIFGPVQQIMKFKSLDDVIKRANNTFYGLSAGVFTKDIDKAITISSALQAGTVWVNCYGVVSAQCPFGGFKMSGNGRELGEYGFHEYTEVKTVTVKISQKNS
row,SMILES,Potency
1,O=C(CN(Cc1ccccc1)C(=O)c1ccc2c(c1)OCCO2)NCc1ccc2c(c1)OCO2,0.398 µM (active)
2,CC1CCCN(C(=O)c2ccc3c(c2)C(=O)N(CCC2=CCCCC2)C3=O)C1 (stereo not drawn),1.26 µM (active)
3,Cc1cccc2c1N(CC(=O)OC(C)C)C(=O)C2=O,0.0224 µM (active)
